Results: PubChem BioAssay (NCATS)
Inconclusive results are not listed. Entries that show only a call come without a potency. Activity calls are given as the source filed them. Calls follow the shape of the dose curve; as a rule, active = well fitted cell-killing curve with a large enough effect; inconclusive = small, poorly fitted or top-dose-only effect; inactive = no such curve, though single readings can be large or run the other way.

experiment: qHTS of pediatric cancer cell lines to identify multiple opportunities for drug repurposing: Primary screen for Rh41 cells (AID 1347108); settings: Rh41 rhabdomyosarcoma viability, CellTiter-Glo luminescence, 48 h; series mostly up to 46 µM; also: nearly all actives have a fitted effect of over 70% in size
Text: Drug repurposing or repositioning has been offered as a strategy for drug development in oncology programs. This approach has special potential for childhood cancers and other rare or orphan diseases, where the expected return on new drug development has been a disincentive to pharmaceuticals. […] In this project we exploit the poly-pharmacology of drugs to discover new indications via phenotypic screening of a panel of 19 well-characterized cell lines derived from solid tumors seen in children and adolescents. The goal is to identify approved drugs with previously unrecognized anticancer properties that has the potential to reveal new mechanisms and biological processes involved in carcinogenesis or drug resistance. We employed a titration-based paradigm (quantitative high-throughput screening or qHTS), where all compounds were tested at multiple concentrations for their effect on cell viability. Concentration-response curves (CRCs) were derived directly from the primary screen, and both potency and efficacy values were used to identify compounds with robust bioactivity profiles. We screened the NIH Chemical Genomics Center (NCGC) Pharmaceutical Collection (NPC) and Mechanism Interrogation Plate (MIPE) small molecule collections of approved and investigational compounds against these cell lines; and measured metabolically active cells after 48 hours of compound treatment as a proxy for cell viability. […] Assay Submitter: Nathalia J. Martinez, National Center for Advancing Translational Sciences, National Institutes of Health, Rockville, MD, USA; email: natalia.martinez@nih.gov Shen, M et al. Quantitative high-throughput phenotypic screening of pediatric cancer cell lines identifies multiple opportunities for drug repurposing. Oncotarget 2017 Dec 19;9(4):4758-4772. PMID 29435139.
The cells were obtained from University of North Carolina (UNC), Pediatric Preclinical Testing Program (PPT), and Coriell Institute (CI). qHTS cell viability assay: Cells were assayed in growth media at a density of 500-1,000 cells/well. Five microliters of cells were dispensed into 1,536-well, white, solid-bottom, TC-treated plates (Greiner Bio One) using a multidrop dispenser and incubated at 37 degrees C, 5% CO2, under a humidified atmosphere for 5 hours. Twenty-three nanoliters of compounds and controls (neutral control DMSO or positive control bortezomib at final concentration of 2.3 µM) were subsequently transferred by Kalypsys pintool. For primary screens, the MIPE collection was tested at 11-point dilutions (final concentrations range from 0.78 nM to 46 µM) and the NPC collection at 8-point dilutions (final concentrations range from 0.59 nM to 46 µM). Compounds tested in follow-up screens were assayed at 11-point dilutions. Cells were incubated for 48 hours, followed by addition of 3 µL of CellTiter-Glo (Promega). After a 15 min incubation at room temperature, samples were analyzed for luminescence intensity using a ViewLux High-throughput CCD imager equipped with clear filters.
Potency is read from the fitted curve at half-maximal effect.

| Structure (SMILES) | Potency |
| --- | --- |
| OC(CN1CCC(Cc2ccc(F)cc2)CC1)c1ccc(Cl)cc1 (stereo not given) | inactive |
| COc1ccc(COc2cc3oc(=O)c4cc(C(C)O)ccc4c3cc2OC)cc1 (stereo not given) | 18.7 µM (active) |
| O=S(=O)(N=Cc1c(O)ccc2ccccc12)c1cccs1 | 3.72 µM (active) |
| NC(=O)c1ccc(-c2nc(-c3ccc4c(c3)OCO4)c(-c3ccccn3)[nH]2)cc1 | inactive |
| OC[C@H](Cc1ccccc1)Nc1nc(Oc2ccc3c(c2)CCC3)nc2c1ncn2Cc1ccc(-c2ccccc2)cc1 | inactive |
| CNC[C@H](O)c1cccc(O)c1 | inactive |
| C[C@@H]1CN(Cc2ccc(F)cc2)[C@@H](C)CN1C(=O)c1cc2c(C(=O)C(=O)N(C)C)cn(C)c2cc1Cl | 14.8 µM (active) |
| Cc1[nH]c(=O)c(C#N)cc1-c1ccc2nccn2c1 | inactive |
| c1ccc([C@H]2CN3CCSC3=N2)cc1 | inactive |
| COc1ccc(-c2ccc3c(N4CCOCC4)nc(N4C[C@@H](C)O[C@@H](C)C4)nc3n2)cc1CO | 0.743 µM (active) |
| CC(C)C[C@H](NC(=O)[C@@H](O)[C@H](N)Cc1ccccc1)C(=O)O | 23.5 µM (active) |
| COc1ccc2c3n(c(=NC(=O)c4cccnc4)nc2c1OC)CCN3 | 0.935 µM (active) |
| Cc1ccc(N(CC2=NCCN2)c2cccc(O)c2)cc1 | inactive |
| C[C@]12CCC(=O)C=C1CC[C@@H]1[C@@H]2[C@@H](O)C[C@@]2(C)[C@H]1CC[C@]2(O)C(=O)CO | inactive |
| O=C(O)COCCN1CCN(C(c2ccccc2)c2ccc(Cl)cc2)CC1 (stereo not given) | inactive |
| CCCS(=O)(=O)Nc1ccc(F)c(C(=O)c2c[nH]c3ncc(Cl)cc23)c1F | inactive |
| O=C(Nc1nc2ccccc2n1CCN1CCOCC1)c1cccc([N+](=O)[O-])c1 | 18.7 µM (active) |
| Clc1ccc(Nc2nnc(Cc3ccncc3)c3ccccc23)cc1 | inactive |
| Cc1ccnc(NS(=O)(=O)c2ccc(NC(=O)Nc3ccc(S(=O)(=O)Nc4nccc(C)n4)cc3)cc2)n1 | inactive |
| COc1ccc(-c2ccc3c(N4CCOC[C@H]4C)nc(N4CCOC[C@H]4C)nc3n2)cc1CO | 0.0418 µM (active) |

| Structure (SMILES) | Potency |
| --- | --- |
| Cc1cc([C@@H](C)Nc2ccccc2C(=O)O)c2nc(N3CCOCC3)cc(=O)n2c1 | 8.55 µM (active) |
| O=C(C=Cc1ccc(/C=C/C(=O)Nc2ccc(C3=NCCN3)cc2)cc1)Nc1ccc(C2=NCCN2)cc1 | inactive |
| O=c1[nH]cnc2[nH]ncc12 | inactive |
| NNCCc1ccccc1 | inactive |
| CC[C@H](Nc1ncnc2nc[nH]c12)c1nc2cccc(F)c2c(=O)n1-c1ccccc1 | 14.8 µM (active) |
| OC(CCN1CCCCC1)(c1ccccc1)C1CC2C=CC1C2 (stereo not given) | inactive |
| CNC(=O)c1ccc(N2C(=S)N(c3ccc(C#N)c(C(F)(F)F)c3)C(=O)C2(C)C)cc1F | inactive |
| CCC(C)n1ncn(-c2ccc(N3CCN(c4ccc(OC[C@H]5CO[C@](Cn6cncn6)(c6ccc(Cl)cc6Cl)O5)cc4)CC3)cc2)c1=O (stereo not given in full) | inactive |
| CC(C)OC(=O)C1=CN(C(=O)c2ccc(F)c(F)c2)CC(C)(C)c2c1[nH]c1ccccc21 | inactive |
| CCN(c1ccccc1)c1cc(NC)[n+](C)c(C)n1 | inactive |
| O=c1n(CCCN2CCN(c3cccc(Cl)c3)CC2)nc2ccccn12 | inactive |
| CCc1ccc(CCOc2ccc(CC3SC(=O)NC3=O)cc2)nc1 (stereo not given) | inactive |
| O=NN(CCCl)C(=O)NCCCl | inactive |
| Fc1ccc(Cl)cc1-c1nc(Nc2ccncc2)c2nccnc2n1 | inactive |
| COc1ccccc1[C@H](c1cccc2ccccc12)[C@@](C)(C#N)C(=O)N1CCC(c2cccc(C(F)(F)F)c2)CC1 | 5.9 µM (active) |
| CCn1cc(C(=O)O)c(=O)c2cc(F)c(N3CCNC(C)C3)c(F)c21 (stereo not given) | inactive |
| CC(C)NCC(O)COc1ccc(COCCOC(C)C)cc1 (stereo not given) | inactive |
| O=C(O)CCc1ccc(NCc2cccc(Oc3ccccc3)c2)cc1 | inactive |
| CCC(C)(C)C(=O)O[C@H]1C[C@@H](C)C=C2C=C[C@H](C)[C@H](CC[C@@H]3C[C@@H](O)CC(=O)O3)[C@H]21 | inactive |
| NS(=O)(=O)c1cc2c(cc1Cl)NC=NS2(=O)=O | inactive |
